Screens (PubChem BioAssay)
An excerpt weighted towards active compounds, which were near 0.61% of everything screened.
Mtb BioA inh: BioA (M. tuberculosis) enzyme inhibition | AID 602481 | 0.096% of 360,000 active | inhibition, % at 9.99 µM | purified M. tuberculosis BioA enzyme, plate reader; in the data active means inhibition above about 40%
TcdB GH inh: blocks C. difficile toxin B glycohydrolase activity | TcdB glycohydrolase enzymatic assay, plate reader | inhibition, % at 9.99 µM | 0.24% of 350,000 active | AID 652162; in the data active means inhibition above about 10%
Target sequence (P18177 whole entry, looked up): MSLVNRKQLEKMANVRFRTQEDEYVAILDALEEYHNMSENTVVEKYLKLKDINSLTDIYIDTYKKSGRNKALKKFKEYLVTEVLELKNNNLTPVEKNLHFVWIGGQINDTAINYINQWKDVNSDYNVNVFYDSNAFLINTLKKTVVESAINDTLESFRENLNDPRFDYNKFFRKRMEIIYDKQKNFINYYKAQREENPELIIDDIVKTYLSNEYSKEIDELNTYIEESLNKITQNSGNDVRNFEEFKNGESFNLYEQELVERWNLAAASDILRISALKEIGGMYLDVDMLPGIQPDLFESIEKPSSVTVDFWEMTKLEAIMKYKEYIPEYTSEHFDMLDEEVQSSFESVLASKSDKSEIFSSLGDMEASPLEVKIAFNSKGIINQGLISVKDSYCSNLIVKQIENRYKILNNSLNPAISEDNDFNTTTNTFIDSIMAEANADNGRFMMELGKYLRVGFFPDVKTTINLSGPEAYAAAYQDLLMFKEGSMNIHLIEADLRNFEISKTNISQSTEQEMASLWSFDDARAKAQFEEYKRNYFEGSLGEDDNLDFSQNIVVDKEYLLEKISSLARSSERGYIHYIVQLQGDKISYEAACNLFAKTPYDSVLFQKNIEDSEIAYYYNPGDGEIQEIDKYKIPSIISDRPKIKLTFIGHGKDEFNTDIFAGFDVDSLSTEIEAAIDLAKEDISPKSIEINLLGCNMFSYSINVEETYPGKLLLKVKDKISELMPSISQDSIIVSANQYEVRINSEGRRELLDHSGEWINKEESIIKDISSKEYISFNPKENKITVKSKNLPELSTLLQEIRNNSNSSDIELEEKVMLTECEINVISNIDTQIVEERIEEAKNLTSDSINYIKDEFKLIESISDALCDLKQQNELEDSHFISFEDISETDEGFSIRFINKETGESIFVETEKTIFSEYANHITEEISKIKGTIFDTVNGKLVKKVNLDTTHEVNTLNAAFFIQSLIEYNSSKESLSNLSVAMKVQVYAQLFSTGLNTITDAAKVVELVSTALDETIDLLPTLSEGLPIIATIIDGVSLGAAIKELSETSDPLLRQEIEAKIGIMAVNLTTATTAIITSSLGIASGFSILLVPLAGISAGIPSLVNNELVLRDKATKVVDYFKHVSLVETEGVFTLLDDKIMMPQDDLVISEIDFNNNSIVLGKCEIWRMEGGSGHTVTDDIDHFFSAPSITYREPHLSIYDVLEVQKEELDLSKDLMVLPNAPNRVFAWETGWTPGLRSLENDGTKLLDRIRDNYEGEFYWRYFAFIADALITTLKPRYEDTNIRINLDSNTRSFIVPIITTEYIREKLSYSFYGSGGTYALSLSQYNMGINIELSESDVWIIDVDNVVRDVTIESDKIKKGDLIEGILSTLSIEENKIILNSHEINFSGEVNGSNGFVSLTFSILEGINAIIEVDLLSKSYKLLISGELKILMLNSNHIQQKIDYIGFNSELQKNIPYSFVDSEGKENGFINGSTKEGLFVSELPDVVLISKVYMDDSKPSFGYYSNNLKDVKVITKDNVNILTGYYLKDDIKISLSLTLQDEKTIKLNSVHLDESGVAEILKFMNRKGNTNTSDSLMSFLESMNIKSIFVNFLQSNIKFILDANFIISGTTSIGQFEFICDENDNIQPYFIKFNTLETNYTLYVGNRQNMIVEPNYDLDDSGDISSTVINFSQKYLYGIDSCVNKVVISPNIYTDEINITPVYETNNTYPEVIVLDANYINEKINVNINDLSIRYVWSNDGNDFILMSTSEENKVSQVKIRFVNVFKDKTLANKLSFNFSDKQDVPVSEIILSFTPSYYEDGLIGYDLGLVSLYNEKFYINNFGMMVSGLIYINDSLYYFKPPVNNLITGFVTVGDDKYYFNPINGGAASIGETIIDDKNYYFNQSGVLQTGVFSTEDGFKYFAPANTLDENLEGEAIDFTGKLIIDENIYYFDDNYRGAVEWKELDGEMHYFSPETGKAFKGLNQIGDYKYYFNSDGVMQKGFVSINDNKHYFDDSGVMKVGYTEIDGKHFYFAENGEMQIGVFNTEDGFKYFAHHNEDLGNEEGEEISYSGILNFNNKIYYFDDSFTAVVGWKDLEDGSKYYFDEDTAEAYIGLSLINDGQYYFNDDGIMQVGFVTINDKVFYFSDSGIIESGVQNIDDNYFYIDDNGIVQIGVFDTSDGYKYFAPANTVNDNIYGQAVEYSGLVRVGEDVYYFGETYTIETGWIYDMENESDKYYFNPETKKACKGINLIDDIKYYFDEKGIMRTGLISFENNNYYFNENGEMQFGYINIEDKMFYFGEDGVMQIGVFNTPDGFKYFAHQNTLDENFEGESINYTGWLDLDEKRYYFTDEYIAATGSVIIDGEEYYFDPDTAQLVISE
Yp Topo-I inh: Y. pestis Topo-I inhibition via cleavage products. activity, % at 10 µM. Y. pestis Topo-I cleavage product accumulation, plate reader. 0.064% of 360,000 active. AID 504884; in the data active means activity above about 50%, passing the limit was not always enough
FadD28 FP inh: M. tuberculosis FadD28 bisubstrate binding inhibition; FadD28 bisubstrate probe binding, fluorescence polarization; inhibition, % at 12.5 µM; 0.22% of 360,000 active; AID 588549; in the data active means inhibition above about 8.5%, passing the limit was not always enough
BH1578 lux ind: quorum light induction in luxS cqsA deficient V. cholerae. V. cholerae BH1578 lux reporter, luminescence, 6 h. activation, % at 18.7 µM. 0.16% of 350,000 active; in the data active means activation mostly above about 9.7%, no sharp cut-off
An asterisk follows results filed as active; i = inactive; . = no result shown; + = active, no number.

SMILES	Mtb BioA inh	TcdB GH inh	Yp Topo-I inh	FadD28 FP inh	BH1578 lux ind
CC(C)(C)c1ccc(NC(=O)C(=O)C2C(=O)Nc3ccccc32)cc1 (stereo not given)	.	1	2	27*	i
C[C@H](CO)N1C[C@H](C)[C@H](CN(C)C(=O)c2ccccc2F)Oc2ncc(-c3ccc(F)cc3)cc2C1=O	0	1	.	.	.
Cc1cccc(C(=O)Nc2sc(-c3ccccc3)cc2C(=O)O)c1	5	1	-6	24*	0
Cc1cccc(NC(=O)CN2C(=O)N/C(=C/c3cc(C)n(C(C)C)c3C)C2=O)c1	-1	1	-4	42*	i
C/C(=N\Nc1ccc(Cl)c(C(=O)O)c1)c1ccc[nH]1	.	-5	-21	28*	i
Cc1ccc(S(=O)(=O)N2CCN(C(=O)c3cc(-c4cccs4)nn3-c3ccccc3)CC2)cc1	-2	3	25	0	-4
O=C(C[C@@H]1CC[C@H](NC(=O)Nc2ccccc2F)[C@H](CO)O1)NCc1ccc(F)cc1	.	-2	.	.	.
CCC(C)NC(=O)c1ccc2c(c1)N(Cc1ccccc1)C(=O)CS2 (stereo not given)	.	1	11	-1	-1
CC(C)(C)c1cc(Cl)c(O)c(NC(=S)NC(=O)c2cccnc2)c1	.	10*	-11	-2	i
Cc1noc(C)c1NC(=O)Nc1cccc2c1O[C@@H](CN(C)S(=O)(=O)c1cccs1)[C@H](C)CN([C@@H](C)CO)C2=O	1	.	.	.	.
COc1ccc(NC(=O)c2cc(-c3ccc(C)o3)nc3ccccc23)c(OC)c1	-1	-1	14	-1	0
C[C@@H]1O[C@@H]1P(=O)(O)O	1	0	0	-3	-1
Oc1ccc(/C=N/N2CCN(Cc3ccccc3)CC2)cc1	-1	18*	4	0	0
CCCS(=O)(=O)N1CCCC(C(=O)NCCCN(CC)c2cccc(C)c2)C1 (stereo not given)	0	.	23	-2	+
C[C@H](CO)N1C[C@H](C)[C@H](CN(C)C(=O)C2CC2)Oc2cc(C#CC3CCCC3)ccc2S1(=O)=O	0	0	.	.	.
COc1ccccc1C(=O)N1C[C@@H]2[C@H](c3ccccc31)[C@H](CO)N2C(=O)C1CCCCC1	0	0	.	.	.
C[C@@H]1CN([C@@H](C)CO)C(=O)Cc2cc(NC(=O)NC3CCCCC3)ccc2O[C@H]1CN(C)S(=O)(=O)c1ccccc1	0	0	.	.	.
O=C(NCC1CCCCC1)[C@@H]1[C@@H](CO)[C@@H]2Cn3c(ccc(-c4cccnc4)c3=O)[C@H]1N2	.	0	.	.	.
COc1ccc(OC)c(S(=O)(=O)N2CCC3(CC2)OCCN3S(=O)(=O)c2cccs2)c1	-1	-2	21	10*	i
COc1ccc(/C=C2/C(=O)N(Cc3ccco3)C(=O)N(C(C)C)C2=O)cc1	.	-2	-4	9.5*	2
CCOC(=O)C(=O)NNc1ccc(Cl)cc1	.	47*	-1	-2	i
O=C(COC(=O)CCC1CCCC1)Nc1ccccc1Sc1ccccc1	.	0	64*	-1	0
COc1cc(/C=C2\SC(=O)N(CC(=O)Nc3cccc(C)c3)C2=O)ccc1OC(C)C(=O)O (stereo not given)	1	0	-2	81*	-1
COc1ccc2c3c([nH]c2c1)[C@H](CO)N(C(=O)Nc1ccc(F)cc1)CC31CN(CC2CCOCC2)C1	.	-1	.	.	.
COc1ccc(NC(=O)N[C@@H]2CC[C@@H](CCn3cc(-c4ccccc4)nn3)O[C@H]2CO)cc1	-1	-2	.	.	.
SMILES	Mtb BioA inh	TcdB GH inh	Yp Topo-I inh	FadD28 FP inh	BH1578 lux ind
Nc1ncnc2[nH]c(=S)[nH]c12	1	15*	5	-3	-2
Cc1cc(N/N=C/c2ccncc2)nc2ccccc12	.	12*	8	-1	0
COc1ccc(S(=O)(=O)Nc2ccc3c(c2)C(=O)N(C)C[C@@H](OC)[C@H](C)CN(C)[C@H](C)CO3)cc1	-1	0	.	.	.
COc1ccc(NC(=O)CSc2nccn2C)cc1S(N)(=O)=O	.	11*	-6	-2	i
O=C(N/N=C/c1cc(Cl)c(O)c(Cl)c1)c1cc2c(ccc3ccccc32)o1	-1	0	-12	39*	0
COc1ccc(Cc2c(-c3ccc(F)cc3)nc3ccc(C)cn23)c(C)c1	.	1	.	.	.
COc1ccc(-c2nc(CN3CCN(Cc4cccc(Cl)c4)CC3)c(C)o2)cc1	2	1	28	-5	i
C[C@H](CO)N1C[C@H](C)[C@H](CN(C)S(=O)(=O)c2ccc(F)cc2)Oc2ccc(NC(=O)CCCCCC(=O)Nc3ccccc3N)cc2C1=O	.	1	.	.	.
COc1ccccc1NS(=O)(=O)c1cccc(NC(=O)Nc2ccc(Cl)cc2)c1	.	-11	-9	31*	0
COc1ccc(N2C(=O)NC(=O)/C(=C/c3ccc([N+](=O)[O-])s3)C2=O)cc1	3	-2	-15	35*	-1
NC(=S)NN=Cc1ccc(-c2ccc(S(=O)(=O)Nc3ncccn3)cc2)o1	.	-2	-8	23*	.
CC(=O)Nc1ccc(S(=O)(=O)Nc2nc3ccccc3nc2-n2ccc(=NC(=O)c3ccc(F)cc3)cc2)cc1	-5	16*	8	-2	i
O=C(c1ccc2c(c1)OCO2)N1CC[C@@H]2[C@@H](CO)Nc3ccc(-c4ccc(F)cc4)cc3[C@@H]21	10	2	.	.	.
N#C[C@@H]1[C@H](c2ccc(C3=CCCCC3)cc2)[C@H](CO)N1C(=O)c1cccc(F)c1	-1	0	.	.	.
CCOC(=O)C1CCCN(c2ccc([N+](=O)[O-])c3nonc23)C1 (stereo not given)	.	1	4	47*	-1
CC(C)C1Nc2c(O)cc(Cl)c([N+](=O)[O-])c2C2C=CCC21 (stereo not given)	4	-11	-8	25*	0
Cc1cccn2c(=S)[nH]nc12	0	16*	8	-4	-7
CNC(=O)N(O)C1N(/N=C/c2cccs2)C(=S)SC1(C)C (stereo not given)	.	10*	-2	0	-2
O=C(N/N=C/c1ccc(O)c(Br)c1)c1cc2c(ccc3ccccc32)o1	1	-4	-6	-2	i
CCc1ccc(NC(=O)C2=CC(c3ccc(OC)cc3)=NS(=O)(=O)N2C)cc1	1	76*	1	-2	0
FC(F)(F)c1nnc2sc(-c3ccncc3)nn12	1	.	-6	-5	i
COc1cc(/C=N/NC(=O)CN(Cc2ccccc2)S(=O)(=O)c2ccc3c(c2)OCCO3)ccc1O	.	2	7	22*	i
Cc1cc(NC(=O)Cn2c(=O)oc3ccccc32)no1	-1	1	-10	-3	-3
CCCCNS(=O)(=O)c1ccc(OCC(=O)OC)cc1	.	10*	-3	1	0
Cc1cc(C(=O)Nc2cccc3c2O[C@@H](CN(C)Cc2ccc(C(=O)Nc4ccccc4N)cc2)[C@@H](C)CN([C@@H](C)CO)C3=O)n(C)n1	0	0	.	.	.
Cc1ccc(NC(=O)Cc2noc3ccccc23)cc1	-1	.	0	-1	-1
C[C@@H]1CCCCO[C@H](CN(C)CC2CC2)[C@H](C)CN([C@@H](C)CO)C(=O)c2cc(NS(=O)(=O)c3ccccc3)ccc2O1	1	0	.	.	.
